This note sets out measurements from PubChem BioAssay (NCATS).

Molecules are shown by their SMILES. Inconclusive results are not listed. Active and inactive are the calls of the source. Unless noted, calls follow the shape of the dose curve; as a rule, active = well fitted curve in either direction with a large enough effect (not every such curve was filed as active); inconclusive = small, poorly fitted or top-dose-only effect, or another doubt; inactive = flat fitted curve, though single readings scatter. Bounds are passed on as bounds.

The target of assay [1] is Lysosomal acid glucosylceramidase (Homo sapiens) (UniProt P04062). In words: Glucocerebrosidase-p2 (AID 348; in the data active = potency below about 10 µM; also: potency is read from the fitted curve at half-maximal effect). As to conditions: purified GBA, blue fluorogenic substrate, 40 min. In short, it runs like this: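 Normal human glucocerebrosidase (0.2 nM) with blue fluorogenic substrate (80 uM final) in citrate/phosphate pH 5.9 with 10mM sodium taurocholate, 0.01% tween-20; 40 min RT, NaOH/glycine stop; fluorescence Ex 365/Em 440; AC50 from a titration from 0.6 nM upwards.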
Sequence of Lysosomal acid glucosylceramidase (Homo sapiens) (P04062 whole entry, looked up): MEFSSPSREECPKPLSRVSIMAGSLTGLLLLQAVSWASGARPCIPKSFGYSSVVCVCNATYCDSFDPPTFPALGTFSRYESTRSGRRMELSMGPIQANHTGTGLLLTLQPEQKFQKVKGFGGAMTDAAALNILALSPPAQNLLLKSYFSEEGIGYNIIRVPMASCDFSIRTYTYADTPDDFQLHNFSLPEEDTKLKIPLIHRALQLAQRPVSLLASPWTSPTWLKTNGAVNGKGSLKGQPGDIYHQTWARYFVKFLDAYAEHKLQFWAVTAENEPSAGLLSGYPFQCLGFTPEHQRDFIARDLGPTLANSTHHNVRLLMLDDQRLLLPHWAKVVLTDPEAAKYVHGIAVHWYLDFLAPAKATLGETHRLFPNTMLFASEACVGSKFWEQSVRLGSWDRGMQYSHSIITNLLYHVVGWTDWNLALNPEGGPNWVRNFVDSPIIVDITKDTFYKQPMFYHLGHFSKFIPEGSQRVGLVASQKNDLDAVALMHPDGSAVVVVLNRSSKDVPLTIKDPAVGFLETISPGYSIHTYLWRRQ

The nature of assay [2]: AP1 Signaling Pathway (AID 357).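 Also: ME-180 reporter cells stimulated with EGF at its EC50 level; % is scaled to controls: 0 for no effect and ±100 for the full control effect.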 To be noted: ME-180 AP-1-bla reporter, EGF-induced, beta-lactamase ratio, 5 h; at 7.69 µM (top of the series) unless noted. In short, it runs like this:
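Modulation of EGF-driven AP-1 transcription was assessed with a beta-lactamase reporter in ME-180 cells. Compound and EC50 EGF were co-incubated 5 hours at 37 °C before 2.5-hour CCF4 loading at room temperature and dual-emission reading.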

The target in assay [3] is Cytochrome P450 1A2 (Homo sapiens) (UniProt P05177). In words: p450-cyp1a2 (AID 410; calls by dose curve; also: potency is read from the fitted curve at half-maximal effect;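 as to activity change, negative = inhibition: -100% = full effect of reference inhibitor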). As to conditions: recombinant CYP1A2, luciferin-ME demethylation, luminescence; series mostly up to 57 µM. In short, it runs like this:
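Luminescent demethylation readout: Luciferin-ME (100uM, equal to Km) turned over by 20nM CYP1A2 for 60 min at room temperature after NADPH regeneration addition, following 10 min compound preincubation. Normalization used 57 uM furafylline as full inhibition.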

The nature of assay [4]: NFAT Signaling Pathway (AID 444).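 Also: carbachol stimulus at about its EC50 of 1 µM final; % is scaled to controls: 0 for no effect and ±100 for the full control effect.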 As to conditions: Jurkat NFAT-bla M1, carbachol, beta-lactamase ratio, 5 h; at 7.69 µM (top of the series) unless noted. In short, it runs like this: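 Jurkat cells carrying an NFAT-driven β-lactamase reporter and co-transfected muscarinic M1 receptor were treated with compound plus carbachol (1 uM final, an EC50 level) for 5 h at 37 °C. CCF4 loading followed for 1 h at RT; 460/530 nm ratio gave %activity.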

The nature of assay [5]: Stat Signaling Pathway (AID 446).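 Also: ME-180 cervical cancer cells given 40 pM IL-6 alongside compound; SIE-controlled beta-lactamase reporter measured as 460/530 nm FRET emission ratio; % is scaled to controls: 0 for no effect and ±100 for the full control effect.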 As to conditions: ME-180 (cervical carcinoma) SIE beta-lactamase reporter, IL-6 stimulated, 5 h; at 7.69 µM (top of the series) unless noted. In short, it runs like this:
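Emission at 460 and 530 nm (excitation 405 nm) reports SIE-controlled beta-lactamase in ME-180 cells. Cells received compound with 40 pM IL-6 for 5 hrs at 37 C; data scaled between 300 pM IL-6 and 125 nM JAK-inhibitor controls.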

In assay [6] the target is Glucocorticoid receptor (Homo sapiens) (UniProt P04150). In words: GR-EFC Redistribution (AID 451; calls by dose curve; also: potency is read from the fitted curve at half-maximal effect). To be noted: CHO-K1 GR-EFC translocation, beta-gal luminescence, 2 h. In short, it runs like this:
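CHO-K1 cells stably expressing nuclear-localized β-gal enzyme acceptor and GR fused C-terminally to the enzyme donor fragment; ligand-driven nuclear translocation restores β-gal by complementation. Compounds titrated up to 46 uM final, 2 h at 37 °C; luminescence read.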

For assay [7], the target named is Mitogen-activated protein kinase 10 (Mus musculus) (UniProt Q61831). In words: JNK3 AlphaScreen Assay (AID 530).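 Also: kinase came from lysate of stimulated human HepG2 cells; signal reports phosphorylation of biotinylated GST-cJun 1-79 at Ser73 with 10 µM ATP; % is scaled to controls: 0 for no effect and ±100 for the full control effect.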 As to conditions: JNK3 lysate, c-Jun phosphorylation; series mostly up to 57.1 µM. In short, it runs like this:
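Phosphorylation of biotinylated GST-cJun(1-79) at Ser73 is measured by AlphaScreen proximity luminescence. Enzyme is JNK3 in HepG2 lysates activated with interleukin-1beta and tumor necrosis factor alpha; ATP is 10 uM final.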

For assay [8], the target named is 3',5'-cyclic-AMP phosphodiesterase 4B (Homo sapiens) (UniProt Q07343). In words: qHTS Assay for Inhibitors of PDE-IV (AID 607; active = well fitted activation curve with a large enough effect in the main read-out, with a control signal flat, not every such curve was filed as active; also: % of control where 0% means no effect). To be noted: HEK293 ACTOne CNG channel cells, membrane potential fluorescence; series mostly up to 22.9 µM. In outline: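 The readout is membrane depolarisation from a cAMP-sensing CNG channel, detected with a potential dye at ex 535/em 590. Cells were HEK293-derived (endogenous PDE-IV) at 1000 cells/well, titrated up to 22.9 uM final.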
Sequence of 3',5'-cyclic-AMP phosphodiesterase 4B (Homo sapiens) (Q07343 whole entry, looked up): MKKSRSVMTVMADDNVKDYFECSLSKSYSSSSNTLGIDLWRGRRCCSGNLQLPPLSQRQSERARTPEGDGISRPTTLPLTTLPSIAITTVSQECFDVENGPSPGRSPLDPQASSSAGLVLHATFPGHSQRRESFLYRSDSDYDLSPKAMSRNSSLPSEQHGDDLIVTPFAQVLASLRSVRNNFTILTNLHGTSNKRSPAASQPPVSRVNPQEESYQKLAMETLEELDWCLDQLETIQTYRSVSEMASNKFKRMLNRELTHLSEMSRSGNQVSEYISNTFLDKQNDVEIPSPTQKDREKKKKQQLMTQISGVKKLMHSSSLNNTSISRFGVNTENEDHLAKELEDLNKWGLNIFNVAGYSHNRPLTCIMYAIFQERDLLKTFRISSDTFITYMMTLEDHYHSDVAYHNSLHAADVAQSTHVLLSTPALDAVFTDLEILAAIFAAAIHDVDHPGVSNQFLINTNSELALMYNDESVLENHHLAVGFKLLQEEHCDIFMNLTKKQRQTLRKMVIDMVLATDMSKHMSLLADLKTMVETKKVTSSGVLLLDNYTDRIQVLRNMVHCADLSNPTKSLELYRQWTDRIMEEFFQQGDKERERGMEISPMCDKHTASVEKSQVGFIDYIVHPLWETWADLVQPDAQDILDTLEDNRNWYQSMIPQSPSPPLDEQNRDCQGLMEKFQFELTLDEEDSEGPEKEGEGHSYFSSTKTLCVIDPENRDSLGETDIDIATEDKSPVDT

Assay [9] concerns the target Cytochrome P450 3A4 (Homo sapiens) (UniProt P08684). In words: qHTS Assay for Activators of Cytochrome P450 3A4 (AID 885; active = well fitted curve in the direction sought with a large enough effect; an effect the other way counts as inactive or inconclusive; also: nearly all actives have a fitted effect of over 65% in size; also: potency is read from the fitted curve at half-maximal effect). As to conditions: recombinant CYP3A4, Luciferin-PPXE luminescence, 60 min; series mostly up to 57.1 µM. In outline:
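Activators are scored by enhanced luminescence from CYP3A4 conversion of luciferin-PPXE (25uM, equal to KM) to luciferin, after 60 min at RT with an NADPH-regenerating system.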
(In general: Quantitative high-throughput screening tests each substance at several concentrations.)

The nature of assay [10]: qHTS Assay for Lipid Storage Modulators (AID 1519; calls by dose curve). As to conditions: Drosophila S3 cells, BODIPY lipid droplet/cell ratio, laser cytometry, cells loaded with oleic acid; for activity change, negative = inhibition: at 57.5 µM (top of the series). In outline: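 Cells seeded at 5,000 per well were treated with compounds over a concentration series and loaded with oleic acid (400 uM, as added). Lipid droplet fluorescence (488 nm excitation, 500-530 nm channel) was read by laser-scanning cytometry and normalized to 20 uM Triacsin C.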

The nature of assay [11]: Primary qHTS for small molecule stabilizers of the endoplasmic reticulum resident proteome: Secreted ER Calcium Modulated Protein (SERCaMP) assay (AID 1508630; active = well fitted curve in the direction sought with a large enough effect; an effect the other way counts as inactive or inconclusive; also: % is scaled to controls: 0 for no effect and ±100 for the full control effect). To be noted: SH-SY5Y GLuc-SERCaMP (Gaussia luciferase released on ER calcium loss) secretion, thapsigargin, luminescence; series mostly up to 38.4 µM. In short, it runs like this:
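The SH-SY5Y reporter protocol was run at 3 concentrations up to 38.3 uM (primary) or 11 concentrations (follow-up): 16 h compound, 100 nM thapsigargin for 4 h, then extracellular luciferase luminescence.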

In assay [12] the target is Cytochrome P450 3A4 (Homo sapiens) (UniProt P08684). In words: qHTS Assay for Inhibitors and Substrates of Cytochrome P450 3A4 (AID 884; active = well fitted curve in the direction sought with a large enough effect; an effect the other way counts as inactive or inconclusive; also: nearly all actives have a fitted effect of over 50% in size; also: potency is read from the fitted curve at half-maximal effect). As to conditions: recombinant CYP3A4, Luciferin-PPXE luminescence; series mostly up to 57.1 µM. In outline: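 Luminescent readout of luciferin produced by CYP3A4 (20 nM) dealkylation of Luciferin-PPXE, 25 uM (its KM). NADPH-driven reaction ran 60 min at RT after 10 min compound preincubation; data scaled to 57 uM ketoconazole as 100% inhibition.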
Sequence of Cytochrome P450 3A4 (Homo sapiens) (P08684 whole entry, looked up): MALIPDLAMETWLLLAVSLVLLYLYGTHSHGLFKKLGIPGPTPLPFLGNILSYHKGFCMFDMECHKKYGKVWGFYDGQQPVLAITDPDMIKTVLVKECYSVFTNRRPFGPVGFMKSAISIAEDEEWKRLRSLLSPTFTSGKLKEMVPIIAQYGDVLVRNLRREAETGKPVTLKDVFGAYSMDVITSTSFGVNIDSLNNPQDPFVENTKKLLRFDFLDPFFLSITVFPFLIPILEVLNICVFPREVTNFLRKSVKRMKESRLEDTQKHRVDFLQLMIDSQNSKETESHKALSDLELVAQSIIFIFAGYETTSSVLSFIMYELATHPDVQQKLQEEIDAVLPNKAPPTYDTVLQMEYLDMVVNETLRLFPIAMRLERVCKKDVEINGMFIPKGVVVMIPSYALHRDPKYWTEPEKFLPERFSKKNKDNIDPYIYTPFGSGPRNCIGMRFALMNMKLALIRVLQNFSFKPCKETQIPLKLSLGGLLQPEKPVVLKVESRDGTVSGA

Assay [13] deals with Cytochrome P450 2D6 (Homo sapiens) (UniProt P10635). In words: qHTS Assay for Inhibitors and Substrates of Cytochrome P450 2D6 (AID 891; active = well fitted curve in the direction sought with a large enough effect; an effect the other way counts as inactive or inconclusive; also: potency is read from the fitted curve at half-maximal effect; nearly all actives have a fitted effect of over 60% in size). As to conditions: recombinant CYP2D6, luciferin-ME EGE luminescence; series mostly up to 57.1 µM. In outline:
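Luminescent read-out of luciferin formed by 5 nM human CYP2D6 demethylating 30 uM Luciferin-ME EGE (Km level) over 60 min at room temperature after NADPH regeneration addition. Data normalized to full inhibition by 1.43 uM quinidine.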

The mark [14] stands for this setting: measured here: cell count channel max response.
The mark [15] stands for this setting: measured here: lipid channel max response.

Sequence of Cytochrome P450 1A2 (Homo sapiens) (P05177 whole entry, looked up): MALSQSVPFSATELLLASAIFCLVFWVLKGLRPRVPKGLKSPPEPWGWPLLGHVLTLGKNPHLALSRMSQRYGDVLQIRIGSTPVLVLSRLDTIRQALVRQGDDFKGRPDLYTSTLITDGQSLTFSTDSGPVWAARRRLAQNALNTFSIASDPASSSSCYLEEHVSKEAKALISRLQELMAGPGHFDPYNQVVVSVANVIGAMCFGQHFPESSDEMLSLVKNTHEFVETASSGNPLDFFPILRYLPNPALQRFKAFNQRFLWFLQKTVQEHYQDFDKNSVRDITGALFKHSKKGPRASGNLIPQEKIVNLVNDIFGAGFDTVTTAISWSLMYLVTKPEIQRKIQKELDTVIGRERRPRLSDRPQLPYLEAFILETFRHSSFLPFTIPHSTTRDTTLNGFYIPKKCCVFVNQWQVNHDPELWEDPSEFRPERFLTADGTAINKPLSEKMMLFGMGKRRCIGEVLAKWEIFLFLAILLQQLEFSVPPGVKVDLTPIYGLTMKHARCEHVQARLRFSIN
Sequence of Glucocorticoid receptor (Homo sapiens) (P04150 whole entry, looked up, the tested form may be a part): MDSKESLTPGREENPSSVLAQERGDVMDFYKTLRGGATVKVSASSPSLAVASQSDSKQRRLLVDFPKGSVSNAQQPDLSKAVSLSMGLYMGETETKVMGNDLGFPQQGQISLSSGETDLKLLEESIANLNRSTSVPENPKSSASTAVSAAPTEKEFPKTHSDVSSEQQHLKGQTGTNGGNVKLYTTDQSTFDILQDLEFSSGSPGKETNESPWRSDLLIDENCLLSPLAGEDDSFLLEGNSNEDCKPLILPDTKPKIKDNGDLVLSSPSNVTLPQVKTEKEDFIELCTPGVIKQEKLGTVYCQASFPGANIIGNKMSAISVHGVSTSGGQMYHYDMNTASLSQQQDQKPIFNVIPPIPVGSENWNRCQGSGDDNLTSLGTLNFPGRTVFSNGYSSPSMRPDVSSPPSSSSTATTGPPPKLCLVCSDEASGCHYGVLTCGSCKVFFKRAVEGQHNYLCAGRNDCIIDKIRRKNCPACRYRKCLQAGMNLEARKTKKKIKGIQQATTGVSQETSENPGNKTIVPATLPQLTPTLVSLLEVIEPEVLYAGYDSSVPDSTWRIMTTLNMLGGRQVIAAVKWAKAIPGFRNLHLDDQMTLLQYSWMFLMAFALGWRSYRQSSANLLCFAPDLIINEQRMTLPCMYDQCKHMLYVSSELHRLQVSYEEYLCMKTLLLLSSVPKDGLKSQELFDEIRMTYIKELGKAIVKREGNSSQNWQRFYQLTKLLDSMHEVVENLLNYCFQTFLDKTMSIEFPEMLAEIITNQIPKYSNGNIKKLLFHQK
Sequence of Cytochrome P450 2D6 (Homo sapiens) (P10635 whole entry, looked up): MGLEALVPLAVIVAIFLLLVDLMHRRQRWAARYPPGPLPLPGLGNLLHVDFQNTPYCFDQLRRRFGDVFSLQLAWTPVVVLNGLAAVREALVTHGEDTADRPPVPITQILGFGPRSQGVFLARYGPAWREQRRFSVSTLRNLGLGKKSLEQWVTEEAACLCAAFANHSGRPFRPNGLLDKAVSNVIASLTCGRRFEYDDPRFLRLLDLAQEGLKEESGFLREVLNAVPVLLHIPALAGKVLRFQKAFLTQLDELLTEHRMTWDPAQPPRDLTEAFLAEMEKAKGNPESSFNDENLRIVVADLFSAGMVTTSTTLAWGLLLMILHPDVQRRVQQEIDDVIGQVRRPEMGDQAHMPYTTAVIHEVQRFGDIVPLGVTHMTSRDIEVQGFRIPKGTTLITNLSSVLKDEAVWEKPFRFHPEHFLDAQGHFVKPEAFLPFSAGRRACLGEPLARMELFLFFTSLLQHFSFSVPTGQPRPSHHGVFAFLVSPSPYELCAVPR

`O=C(Nc1ccccc1)N1CC[C@@]2(CCCN(C(=O)c3cnccn3)C2)C1`: the Potency in assay [1] was > 11.4 µM (inactive); in [6], > 46 µM (inactive). Further, the activity change, negative = inhibition in assay [2] was 6.39% (inactive); in assay [4], 7.42% (inactive); in [10] it was 1.67% (inactive). In addition, the Potency result in assay [3], in assay [8], in assay [9] and in [11] was “inactive” each time. For the same compound, the activity, negative = inhibition in [5] was -0.789% (inactive). Besides, the result in assay [7] was inactive. Moreover, the max response in assay [10] (setting [14]) was 12.8%; in assay [10] (setting [15]), 16%.
Consider `CS(=O)(=O)N1CCC2(CCN(C(c3ccccc3)c3ccccc3)CC2)CC1`, for which the Potency in [1] is > 11.4 µM (inactive); in assay [6], > 46 µM (inactive); in assay [9], 12.6 µM (active); in assay [13] it was 3.16 µM (active). For the same compound, the activity change, negative = inhibition was -4.08% (inactive) in [2], -8.24% (inactive) in assay [4] and 0.47% (inactive) in [10]. Besides, the Potency entry in [3], in assay [8], in assay [12] and in assay [11] was “inactive” in each case. Moreover, the activity, negative = inhibition in [5] was 3.12% (inactive). In addition, the outcome in [7] was inactive. Also, the max response was -0.926% in assay [10] (setting [14]) and 0.776% in assay [10] (setting [15]).
On to `Cc1noc(C)c1C(=O)N1CCC[C@@]2(CCN(C(=O)Nc3cccc(F)c3)C2)C1`, for which the Potency in assay [1] was > 11.4 µM (inactive); in assay [6] it was > 46 µM (inactive); in assay [12], 5.01 µM (active). Besides, the activity change, negative = inhibition was -2.75% (inactive) in assay [2], 9.58% (inactive) in [4] and 3.82% (inactive) in [10]. The Potency entry in assay [3], in assay [8], in assay [9] and in [11] was “inactive” throughout. Also, in assay [5], the activity, negative = inhibition is 8.15% (inactive). Besides, the call in [7] was inactive. Moreover, the results for the max response in assay [10] (setting [14]) and in assay [10] (setting [15]) were 8.32% and 13.6%, respectively.
Take `COC(=O)N1CCC[C@@]2(CCN(C(=O)Nc3cccc(F)c3)C2)C1`: the Potency was > 11.4 µM (inactive) in assay [1], 15.8 µM (active) in assay [3] and > 46 µM (inactive) in assay [6]. Further, the activity change, negative = inhibition in assay [2] is -17.4% (inactive); in assay [4], -2.35% (inactive); in assay [10] it was 5.97% (inactive). In addition, the activity, negative = inhibition in assay [5] is 1.62% (inactive). The compound was called inactive in assay [7]. The Potency result in assay [8], in assay [9] and in assay [11] was “inactive” in each case. Moreover, the max response in assay [10] (setting [14]) amounted to 20.5%; in assay [10] (setting [15]), 28.7%.
On to `O=C(c1ccco1)N1CCC2(CC1)CN(c1ccc(-c3ccccc3)cc1)C2`, for which the Potency is > 11.4 µM (inactive) in [1], 1 µM (active) in assay [3], > 46 µM (inactive) in [6] and 3.98 µM (active) in assay [9]. Further, the activity change, negative = inhibition is -23.8% (inactive) in assay [2], -4.82% (inactive) in [4] and 2.85% (inactive) in assay [10]. In addition, in assay [5], the activity, negative = inhibition was -21.1% (inactive). The outcome in assay [7] was inactive. Further, the Potency entry in assay [8], in assay [12] and in assay [11] was “inactive” throughout. Further, the max response in [10] (setting [14]) is -15.3%; in assay [10] (setting [15]), -11.7%.
As for `O=C(c1cccc(F)c1)N1CCC2(CC1)CCN(c1cccc(-c3ccccc3)c1)CC2`, the Potency in [1] was > 11.4 µM (inactive); in [3], 20 µM (active); in [6], > 46 µM (inactive); in [9] it was 5.01 µM (active). The results for the activity change, negative = inhibition in assay [2], in assay [4] and in [10] were -4.91% (inactive), 4.3% (inactive) and -5.71% (inactive), respectively. The activity, negative = inhibition in [5] was -10.4% (inactive). Further, in assay [7], the compound was classed as inactive. In addition, the Potency result in assay [8], in assay [12] and in assay [11] was “inactive” in each case. Further, the values for the max response in assay [10] (setting [14]) and in assay [10] (setting [15]) were -11.6% and -13.5%, respectively.
